For some of these results: Measured potencies and affinities stand elsewhere.
Columns and labels:
Set-up in all cases: scale not given: direction of the effect not stated beside the values
[1] = biological target: Protein translocase subunit SecA (Escherichia coli (strain K12)) (UniProt P10408); test: Assay to Identify E. coli SecA ATPase Inhibitors; assay type: functional; settings: 30 µM
[2] = biological target: T1, Ubiquitin-activating enzyme e1, putative (Leishmania donovani (strain BPK282A1)) (UniProt E9BSI1); test: Leishmania donovani Ubiquitin Activating Enzyme (LdE1); assay type: functional; settings: 30 µM
T1 sequence (whole entry): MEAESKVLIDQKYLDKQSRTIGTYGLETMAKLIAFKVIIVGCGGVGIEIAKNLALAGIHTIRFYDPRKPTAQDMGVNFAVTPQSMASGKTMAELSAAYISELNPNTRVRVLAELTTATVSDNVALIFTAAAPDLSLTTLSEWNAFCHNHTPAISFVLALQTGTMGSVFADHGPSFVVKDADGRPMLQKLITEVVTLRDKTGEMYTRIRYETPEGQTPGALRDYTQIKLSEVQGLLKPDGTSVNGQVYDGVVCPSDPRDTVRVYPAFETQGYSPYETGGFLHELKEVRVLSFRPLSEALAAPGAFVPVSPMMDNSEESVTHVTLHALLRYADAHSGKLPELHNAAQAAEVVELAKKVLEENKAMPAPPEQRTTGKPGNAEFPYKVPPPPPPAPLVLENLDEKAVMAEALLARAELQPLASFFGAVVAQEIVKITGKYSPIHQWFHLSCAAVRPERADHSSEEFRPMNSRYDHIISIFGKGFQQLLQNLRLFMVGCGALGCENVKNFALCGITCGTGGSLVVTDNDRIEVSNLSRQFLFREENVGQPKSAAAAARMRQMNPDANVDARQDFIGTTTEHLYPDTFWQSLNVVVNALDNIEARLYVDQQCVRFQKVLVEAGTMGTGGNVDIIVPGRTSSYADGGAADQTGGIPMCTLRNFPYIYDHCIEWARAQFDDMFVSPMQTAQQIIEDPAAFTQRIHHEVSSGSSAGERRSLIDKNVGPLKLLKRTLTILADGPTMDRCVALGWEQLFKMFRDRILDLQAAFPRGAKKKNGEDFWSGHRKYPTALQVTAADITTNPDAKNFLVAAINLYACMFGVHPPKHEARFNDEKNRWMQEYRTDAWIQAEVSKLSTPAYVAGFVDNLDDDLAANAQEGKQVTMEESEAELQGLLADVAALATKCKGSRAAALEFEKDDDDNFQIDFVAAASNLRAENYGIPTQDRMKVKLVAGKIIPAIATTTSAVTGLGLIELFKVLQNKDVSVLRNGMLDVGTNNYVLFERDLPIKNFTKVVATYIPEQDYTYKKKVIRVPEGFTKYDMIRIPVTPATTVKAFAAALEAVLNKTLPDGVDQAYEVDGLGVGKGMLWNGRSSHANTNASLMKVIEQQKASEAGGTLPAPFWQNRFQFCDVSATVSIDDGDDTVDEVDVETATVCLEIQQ

[3] = biological target: AMP-activated protein kinase, AMPK (Homo sapiens) (UniProt P54646+O43741+P54619+Q9UGJ0+Q9Y478+Q13131+Q9UGI9); test: AMP-dependent Kinase enzyme assay. An in vitro enzyme assay that detects ADP turnover that is directly proportional to AMPK activity. This uses naive AMPK that is activated during the assay with MK-8722; assay type: functional; settings: 30 µM
[4] = biological target: Sialic acid-binding Ig-like lectin 9 (Homo sapiens) (UniProt Q9Y336); test: Hs-Siglec9 ALPHAscreen SOP 20170721; settings: 10 µM
Trypanosoma cruzi = test: Trypanosoma cruzi phosphomannomutase and mannose-1-phosphate guanylyltransferase assay; assay type: functional; settings: 10 µM
[5] = biological target: T2, Arginase-2, mitochondrial (Homo sapiens) (UniProt P78540); test: in vitro enzyme assay to detect the production of urea directly proportional to the activity of Arginase II; assay type: functional; settings: 33.3 µM; also: in the data most compounds retested in dose-response had high values
T2 sequence (whole entry): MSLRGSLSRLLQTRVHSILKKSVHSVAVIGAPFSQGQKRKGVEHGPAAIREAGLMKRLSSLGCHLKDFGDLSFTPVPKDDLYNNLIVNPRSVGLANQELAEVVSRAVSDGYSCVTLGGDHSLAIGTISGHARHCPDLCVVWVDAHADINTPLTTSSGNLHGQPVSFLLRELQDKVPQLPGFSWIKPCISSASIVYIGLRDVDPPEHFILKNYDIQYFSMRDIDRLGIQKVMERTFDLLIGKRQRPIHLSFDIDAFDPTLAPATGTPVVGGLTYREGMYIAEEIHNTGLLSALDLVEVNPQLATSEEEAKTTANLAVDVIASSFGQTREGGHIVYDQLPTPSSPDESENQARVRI

[6] = biological target: T3, Proteasome subunit beta (Trypanosoma cruzi) (UniProt O96673); test: Trypanosoma cruzi proteasome chymotrypsin-like activity (TcProtChymo) assay.; also: in the data most compounds retested in dose-response had high values; assay type: functional; settings: 9.37 µM
T3 sequence (whole entry): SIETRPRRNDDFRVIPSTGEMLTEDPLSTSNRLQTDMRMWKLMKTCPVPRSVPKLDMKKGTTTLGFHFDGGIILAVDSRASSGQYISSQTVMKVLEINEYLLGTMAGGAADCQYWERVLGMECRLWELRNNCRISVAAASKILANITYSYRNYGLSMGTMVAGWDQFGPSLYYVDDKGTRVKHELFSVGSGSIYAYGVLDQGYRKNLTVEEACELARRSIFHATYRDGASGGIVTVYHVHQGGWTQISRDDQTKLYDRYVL

Homo sapiens = species: Homo sapiens; test: To identify inhibition of the IFN signalling (Jak-Stat) pathway via expression of an eGFP reporter gene under the control of an IFN-stimulated response element (ISRE) containing MxA promoter.; assay type: functional; settings: 30 µM
[7] = biological target: T4, Tyrosyl-tRNA synthetase, putative (Trypanosoma cruzi (strain CL Brener)) (UniProt Q4DSP6); test: Trypanosoma cruzi tyrosyl tRNA synthetase (TcYRS) _High Tyrosine SOP; assay type: functional; settings: 30 µM; also: in the data most compounds retested in dose-response had high values
T4 sequence (whole entry): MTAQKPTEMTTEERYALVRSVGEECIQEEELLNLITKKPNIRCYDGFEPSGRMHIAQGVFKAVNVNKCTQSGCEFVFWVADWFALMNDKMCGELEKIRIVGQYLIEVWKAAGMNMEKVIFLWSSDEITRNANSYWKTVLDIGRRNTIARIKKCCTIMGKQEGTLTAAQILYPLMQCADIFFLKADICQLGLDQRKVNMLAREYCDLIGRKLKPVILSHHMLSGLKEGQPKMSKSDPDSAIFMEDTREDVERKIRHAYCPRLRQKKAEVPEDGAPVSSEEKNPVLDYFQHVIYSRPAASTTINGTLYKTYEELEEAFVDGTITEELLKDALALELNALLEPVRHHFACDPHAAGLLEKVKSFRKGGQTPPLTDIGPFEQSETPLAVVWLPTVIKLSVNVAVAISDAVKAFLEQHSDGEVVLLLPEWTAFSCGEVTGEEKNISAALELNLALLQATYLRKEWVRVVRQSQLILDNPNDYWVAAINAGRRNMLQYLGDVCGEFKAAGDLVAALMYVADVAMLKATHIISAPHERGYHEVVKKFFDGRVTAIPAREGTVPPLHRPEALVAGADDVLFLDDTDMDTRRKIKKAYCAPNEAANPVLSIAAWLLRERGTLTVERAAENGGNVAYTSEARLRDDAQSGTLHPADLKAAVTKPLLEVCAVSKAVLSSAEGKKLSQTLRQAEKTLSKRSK

[8] = biological target: T4, Tyrosyl-tRNA synthetase, putative (Trypanosoma cruzi (strain CL Brener)); test: Trypanosoma cruzi tyrosyl tRNA synthetase (TcYRS) SOP; assay type: functional; settings: 30 µM
[9] = biological target: Chromo domain-containing protein 1 (Saccharomyces cerevisiae (strain ATCC 204508 / S288c) (Baker's yeast)) (UniProt P32657); test: ScCHD-1 Enzyme Inhibition Assay; assay type: functional; settings: 30 µM; also: in the data most compounds retested in dose-response had high values
Sequence of Chromo domain-containing protein 1 (Saccharomyces cerevisiae (strain ATCC 204508 / S288c) (Baker's yeast)) (P32657 whole entry, the tested form may be a part): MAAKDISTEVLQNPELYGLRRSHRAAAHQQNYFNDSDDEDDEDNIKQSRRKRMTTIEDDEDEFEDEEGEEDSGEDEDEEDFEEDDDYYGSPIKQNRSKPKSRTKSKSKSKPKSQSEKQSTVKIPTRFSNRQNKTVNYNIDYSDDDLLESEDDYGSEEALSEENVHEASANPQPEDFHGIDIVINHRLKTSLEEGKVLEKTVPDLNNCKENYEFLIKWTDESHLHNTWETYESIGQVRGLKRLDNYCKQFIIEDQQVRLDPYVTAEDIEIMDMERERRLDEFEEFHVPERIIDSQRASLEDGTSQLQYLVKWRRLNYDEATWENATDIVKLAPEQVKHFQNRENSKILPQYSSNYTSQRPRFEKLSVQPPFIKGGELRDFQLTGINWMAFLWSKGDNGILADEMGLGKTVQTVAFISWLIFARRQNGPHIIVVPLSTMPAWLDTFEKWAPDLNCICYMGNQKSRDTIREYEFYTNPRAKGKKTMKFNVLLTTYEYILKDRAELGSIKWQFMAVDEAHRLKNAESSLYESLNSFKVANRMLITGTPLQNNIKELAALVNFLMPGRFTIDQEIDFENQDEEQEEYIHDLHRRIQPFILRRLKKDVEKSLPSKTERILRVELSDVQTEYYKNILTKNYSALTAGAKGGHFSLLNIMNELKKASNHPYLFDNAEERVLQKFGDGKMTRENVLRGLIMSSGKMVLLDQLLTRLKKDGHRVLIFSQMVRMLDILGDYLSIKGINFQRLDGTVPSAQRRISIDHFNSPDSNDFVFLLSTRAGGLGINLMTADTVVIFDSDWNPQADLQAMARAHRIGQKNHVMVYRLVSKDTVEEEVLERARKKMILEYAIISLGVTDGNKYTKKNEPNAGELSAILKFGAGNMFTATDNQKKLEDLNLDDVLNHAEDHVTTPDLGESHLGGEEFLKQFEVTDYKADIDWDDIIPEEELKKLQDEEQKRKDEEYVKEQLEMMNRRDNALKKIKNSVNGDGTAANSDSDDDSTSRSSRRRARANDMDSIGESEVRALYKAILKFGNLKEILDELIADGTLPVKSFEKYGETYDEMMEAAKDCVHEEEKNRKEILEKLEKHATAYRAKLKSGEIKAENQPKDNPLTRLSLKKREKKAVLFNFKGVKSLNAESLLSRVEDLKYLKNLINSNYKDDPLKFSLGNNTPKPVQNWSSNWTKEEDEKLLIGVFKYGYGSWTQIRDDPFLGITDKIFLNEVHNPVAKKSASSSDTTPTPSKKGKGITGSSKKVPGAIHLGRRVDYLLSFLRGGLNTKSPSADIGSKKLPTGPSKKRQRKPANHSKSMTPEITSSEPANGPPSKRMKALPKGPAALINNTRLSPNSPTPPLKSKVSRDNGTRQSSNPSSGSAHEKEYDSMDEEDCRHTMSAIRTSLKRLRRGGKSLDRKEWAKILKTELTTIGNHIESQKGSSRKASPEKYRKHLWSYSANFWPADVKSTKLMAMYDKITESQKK

Sequence of Sialic acid-binding Ig-like lectin 9 (Homo sapiens) (Q9Y336 whole entry): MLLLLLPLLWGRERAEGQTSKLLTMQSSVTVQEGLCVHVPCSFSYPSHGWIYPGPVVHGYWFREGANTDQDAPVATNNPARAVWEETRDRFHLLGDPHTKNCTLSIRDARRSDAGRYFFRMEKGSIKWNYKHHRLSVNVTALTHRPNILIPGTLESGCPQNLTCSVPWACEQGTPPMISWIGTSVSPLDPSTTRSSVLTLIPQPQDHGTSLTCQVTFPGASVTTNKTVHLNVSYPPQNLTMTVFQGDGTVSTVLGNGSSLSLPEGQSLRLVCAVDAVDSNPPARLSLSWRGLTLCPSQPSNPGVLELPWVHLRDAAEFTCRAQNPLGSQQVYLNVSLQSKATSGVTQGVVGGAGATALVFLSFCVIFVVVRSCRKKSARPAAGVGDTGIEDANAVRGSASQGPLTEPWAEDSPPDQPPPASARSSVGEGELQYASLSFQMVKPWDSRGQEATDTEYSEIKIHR
Sequence of Protein translocase subunit SecA (Escherichia coli (strain K12)) (P10408 whole entry): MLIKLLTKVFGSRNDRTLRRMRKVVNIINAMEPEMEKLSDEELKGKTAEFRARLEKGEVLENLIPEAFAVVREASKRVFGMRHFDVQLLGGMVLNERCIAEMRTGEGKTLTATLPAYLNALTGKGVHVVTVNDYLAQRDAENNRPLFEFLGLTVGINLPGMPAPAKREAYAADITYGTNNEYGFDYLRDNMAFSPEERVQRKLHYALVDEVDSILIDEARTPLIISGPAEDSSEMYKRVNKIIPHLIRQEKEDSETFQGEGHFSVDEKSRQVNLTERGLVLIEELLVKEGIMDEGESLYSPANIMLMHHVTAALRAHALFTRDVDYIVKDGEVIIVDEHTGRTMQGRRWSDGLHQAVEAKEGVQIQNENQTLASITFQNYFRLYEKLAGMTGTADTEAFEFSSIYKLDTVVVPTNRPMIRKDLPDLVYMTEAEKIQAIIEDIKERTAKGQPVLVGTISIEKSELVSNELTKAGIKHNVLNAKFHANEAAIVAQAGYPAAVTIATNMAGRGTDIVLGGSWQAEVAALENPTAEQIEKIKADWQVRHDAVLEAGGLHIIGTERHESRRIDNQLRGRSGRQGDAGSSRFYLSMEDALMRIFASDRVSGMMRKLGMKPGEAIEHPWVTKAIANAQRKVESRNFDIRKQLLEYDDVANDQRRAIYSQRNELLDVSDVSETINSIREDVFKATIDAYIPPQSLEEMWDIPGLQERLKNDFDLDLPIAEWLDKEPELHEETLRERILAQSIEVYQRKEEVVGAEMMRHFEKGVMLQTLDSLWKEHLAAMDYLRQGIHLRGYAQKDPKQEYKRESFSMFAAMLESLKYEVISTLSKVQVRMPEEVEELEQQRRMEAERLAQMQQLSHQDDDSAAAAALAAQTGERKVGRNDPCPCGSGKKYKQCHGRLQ

Compound: CN(CCO)Cc1nnc(C2CCN(C3CCCCC3)CC2)n1C
- Percent Effect [1]: -3.52%
- Percent Effect [2]: 8%
- Percent Effect [3]: 0.423%
- Percent Effect [4]: -0.412%
- Percent Effect (Trypanosoma cruzi): -3.41%
- Percent Effect [5]: 2.08%
- Percent Effect [6]: 18.1%
- Percent Effect (Homo sapiens): 10.8%
- Percent Effect [7]: 2.73%
- Percent Effect [8]: 11.1%
- Percent Effect [9]: -6.36%

Compound: O=C(CCC1CCCO1)NCc1ccnc(-n2cccn2)c1 (stereo not drawn)
- Percent Effect [1]: -7.06%
- Percent Effect [2]: 13.2%
- Percent Effect [3]: 2.95%
- Percent Effect [4]: -9.63%
- Percent Effect (Trypanosoma cruzi): -7.38%
- Percent Effect [5]: -1.44%
- Percent Effect [6]: 5.33%
- Percent Effect (Homo sapiens): 10.6%
- Percent Effect [7]: 0.493%
- Percent Effect [8]: 11.1%
- Percent Effect [9]: -5.06%

Compound: COCCCN(CCOC)C(=O)Nc1ccccc1Br
- Percent Effect [1]: 0.00988%
- Percent Effect [2]: -5.26%
- Percent Effect [3]: 4.89%
- Percent Effect [4]: -4.8%
- Percent Effect (Trypanosoma cruzi): -1.46%
- Percent Effect [5]: -10.7%
- Percent Effect [6]: 2.01%
- Percent Effect (Homo sapiens): -13.7%
- Percent Effect [7]: 3.19%
- Percent Effect [8]: 2.6%
- Percent Effect [9]: 0.558%

Compound: COc1ccccc1OCCC(=O)N1CCCC1Cn1cc(C)cn1 (stereo not drawn)
- Percent Effect [1]: -4.84%
- Percent Effect [2]: 13%
- Percent Effect [3]: 5.75%
- Percent Effect [4]: 5.19%
- Percent Effect (Trypanosoma cruzi): 1.86%
- Percent Effect [5]: 3.16%
- Percent Effect [6]: 0.0808%
- Percent Effect (Homo sapiens): 7.77%
- Percent Effect [7]: 7.62%
- Percent Effect [8]: 18.8%
- Percent Effect [9]: -6.89%

Compound: Cc1cc(C2CCCN(CCCNS(C)(=O)=O)C2)n[nH]1 (stereo not drawn)
- Percent Effect [1]: -3.61%
- Percent Effect [2]: 2.53%
- Percent Effect [3]: -4.24%
- Percent Effect [4]: 13.7%
- Percent Effect (Trypanosoma cruzi): -0.283%
- Percent Effect [5]: -2.66%
- Percent Effect [6]: -2.7%
- Percent Effect (Homo sapiens): -2.96%
- Percent Effect [7]: 5.42%
- Percent Effect [8]: 3.8%
- Percent Effect [9]: -0.769%

Compound: CCOc1ccc(Cl)cc1CNCCCn1ccnc1
- Percent Effect [1]: -0.524%
- Percent Effect [2]: 6.67%
- Percent Effect [3]: 7.15%
- Percent Effect [4]: -7.03%
- Percent Effect (Trypanosoma cruzi): -5.5%
- Percent Effect [5]: -9.68%
- Percent Effect [6]: 19%
- Percent Effect (Homo sapiens): 11%
- Percent Effect [7]: -2.12%
- Percent Effect [8]: 5.13%
- Percent Effect [9]: -11.2%

Compound: Cc1cnn(CC2CN(c3ncnc4ccsc34)CCO2)c1 (stereo not drawn)
- Percent Effect [1]: -2.74%
- Percent Effect [2]: 2.7%
- Percent Effect [3]: 4.84%
- Percent Effect [4]: -10%
- Percent Effect (Trypanosoma cruzi): 6.05%
- Percent Effect [5]: -2.5%
- Percent Effect [6]: 19.7%
- Percent Effect (Homo sapiens): 75.7%
- Percent Effect [7]: 11.9%
- Percent Effect [8]: 15.8%
- Percent Effect [9]: -0.587%

Compound: Cc1ccc(N2CCCC(NCc3ccncc3)C2)nn1 (stereo not drawn)
- Percent Effect [1]: -2.1%
- Percent Effect [2]: 11.4%
- Percent Effect [3]: -4.43%
- Percent Effect [4]: -7.21%
- Percent Effect (Trypanosoma cruzi): 0.718%
- Percent Effect [5]: -3.23%
- Percent Effect [6]: 26.8%
- Percent Effect (Homo sapiens): -2.46%
- Percent Effect [7]: 0%
- Percent Effect [8]: 2.53%
- Percent Effect [9]: -31.9%

From ChEMBL document CHEMBL3988442, “University of Dundee, Small-Polar-MMV Screening Library” (2021)
